These results are taken from PubChem BioAssay (NCATS).

Results filed as inconclusive are left out. Activity calls are given as the source filed them. Calls follow the shape of the dose curve; as a rule, active = well fitted curve in the direction sought with a large enough effect; inconclusive = small, poorly fitted or top-dose-only effect, or another doubt; inactive = no such curve, though single readings can be large; an effect the other way counts as inactive or inconclusive.

The first assay in a line: MultiTox-Fluor Cytotoxicity Assay - LYMP1-001 - Dead Cells (AID 946).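 Also: cells exposed to compound for 16 h.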 The note with it: LYMP1-001 lymphoblastoid cells, dead-cell protease fluorescence; series mostly up to 92.2 µM. In outline: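 In this qHTS, 15 uM tetraoctylammonium bromide defined 100% and DMSO defined basal activity. Lymphoblastoid cells (LYMP1-001, 2500 per well) received compound for 16 hr at 37 C before a fluorogenic dead-cell substrate readout at 485/520 nm.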
For `CC/C(C)=N/O`, the call was inactive.
Turning to `Nc1c(Cl)cc(Cl)cc1Cl`, the call was inactive.
As for `Nc1ccc(Cl)cc1[N+](=O)[O-]`, the compound was called inactive.
In the case of `OC/C(Br)=C(\Br)CO`, the compound was classed as inactive.
Still for that read-out and setting: under `CCC=O` stands “inactive”.
On to `CC(=O)OC(C)C`, for which the compound was called inactive.
Same read-out and setting: as for `C=CCn1c(=O)n(CC=C)c(=O)n(CC=C)c1=O`, the entry is “inactive”; as for `CCCCCCCCCCCCOCC1CO1` (configuration not stated), “inactive”.
Same read-out and setting: under `CCOC(=O)C(C)C(C)=O` (configuration not stated) stands “inactive”.
Regarding `Oc1cccc(Nc2ccccc2)c1`, the compound was called inactive.
On the same count and under the same terms, as for `C1CCC2OC2C1` (configuration not stated), the entry is “inactive”; as for `Nc1ccc([N+](=O)[O-])c(N)c1`, “inactive”.
The same measure, in the same setting: under `CSc1ccc(C=O)cc1` stands “inactive”.
For `O=C(Cl)c1ccccc1[N+](=O)[O-]`, the result was inactive.
As to `Nc1cccc([N+](=O)[O-])c1`, the call was inactive.
Same read-out and setting: as for `CCOCCOCC`, the entry is “inactive”; as for `C=CC(=O)NC(C)C`, “inactive”.
On to `O=[N+]([O-])c1cccc(Cl)c1`, for which the call was inactive.
On to `CCC(C)(C)C(=O)O`, for which the compound was called inactive.
Regarding `C/C(C=O)=C/c1ccccc1`, the compound was classed as inactive.
On to `CC(C)(O)C(=O)O`, for which the result was inactive.
The same measure, in the same setting: as for `CC(=O)OCCC(C)C`, the entry is “inactive”; as for `CCC(C)(C)C`, “inactive”.
Take `CC(C)CO`: the compound was called inactive.
Same read-out and setting: as for `CCOc1cccc(N)c1`, the entry is “inactive”.
Still for that read-out and setting: under `O=C1OC(=O)c2cc([N+](=O)[O-])ccc21` stands “inactive”; under `COC(=O)CCCC(=O)OC`, “inactive”; under `NC=O`, “inactive”.
On the same count and under the same terms, as for `O=C(Cl)c1cccc([N+](=O)[O-])c1`, the entry is “inactive”; as for `Cc1ccc2oc(=O)ccc2c1`, “inactive”.
As for `CC(=O)CCc1ccccc1`, the result was inactive.
The same measure, in the same setting: as for `C=CCCCCCCC=C`, the entry is “inactive”; as for `O=C(O)CNC(=O)c1ccc(CO)o1`, “inactive”.
On the same count and under the same terms, as for `Clc1ccccn1`, the entry is “inactive”.
Same read-out and setting: under `Nc1cc([N+](=O)[O-])ccc1C(=O)O` stands “inactive”; under `Nc1cccc(O)c1`, “inactive”.
For `CCOCCO`, the outcome was inactive.
As to `O=C(Cl)c1c(Cl)cccc1Cl`, the outcome was inactive.
Regarding `ICCc1ccccc1`, the call was inactive.

Another assay can be described thus: MultiTox-Fluor Cytotoxicity Assay - LYMP1-001 - Live Cells (AID 947). The following applies: LYMP1-001 lymphoblastoid cells, live-cell protease fluorescence viability; series mostly up to 92.2 µM.
For `CC/C(C)=N/O`, the compound was classed as inactive.
Regarding `Nc1c(Cl)cc(Cl)cc1Cl`, the result was inactive.
Still for that read-out and setting: as for `Nc1ccc(Cl)cc1[N+](=O)[O-]`, the entry is “inactive”.
On the same count and under the same terms, as for `OC/C(Br)=C(\Br)CO`, the entry is “inactive”.
For `CCC=O`, the call was inactive.
The same measure, in the same setting: under `CC(=O)OC(C)C` stands “inactive”; under `C=CCn1c(=O)n(CC=C)c(=O)n(CC=C)c1=O`, “inactive”.
On to `CCCCCCCCCCCCOCC1CO1` (configuration not stated), for which the result was inactive.
Take `CCOC(=O)C(C)C(C)=O` (configuration not stated): the result was inactive.
The same measure, in the same setting: as for `Oc1cccc(Nc2ccccc2)c1`, the entry is “inactive”; as for `C1CCC2OC2C1` (configuration not stated), “inactive”; as for `Nc1ccc([N+](=O)[O-])c(N)c1`, “inactive”.
`CSc1ccc(C=O)cc1`: the compound was called inactive.
The same measure, in the same setting: under `O=C(Cl)c1ccccc1[N+](=O)[O-]` stands “inactive”.
With `Nc1cccc([N+](=O)[O-])c1`, the result was inactive.
On the same count and under the same terms, as for `CCOCCOCC`, the entry is “inactive”; as for `C=CC(=O)NC(C)C`, “inactive”; as for `O=[N+]([O-])c1cccc(Cl)c1`, “inactive”.
With `CCC(C)(C)C(=O)O`, the compound was called inactive.
The same measure, in the same setting: as for `C/C(C=O)=C/c1ccccc1`, the entry is “inactive”; as for `CC(C)(O)C(=O)O`, “inactive”; as for `CC(=O)OCCC(C)C`, “inactive”.
As to `CCC(C)(C)C`, the result was inactive.
The same measure, in the same setting: under `CC(C)CO` stands “inactive”; under `CCOc1cccc(N)c1`, “inactive”.
Regarding `O=C1OC(=O)c2cc([N+](=O)[O-])ccc21`, the compound was classed as inactive.
On to `COC(=O)CCCC(=O)OC`, for which the compound was called inactive.
The same measure, in the same setting: as for `NC=O`, the entry is “inactive”; as for `O=C(Cl)c1cccc([N+](=O)[O-])c1`, “inactive”.
As for `Cc1ccc2oc(=O)ccc2c1`, the outcome was inactive.
Same read-out and setting: as for `CC(=O)CCc1ccccc1`, the entry is “inactive”; as for `C=CCCCCCCC=C`, “inactive”.
Still for that read-out and setting: under `O=C(O)CNC(=O)c1ccc(CO)o1` stands “inactive”; under `Clc1ccccn1`, “inactive”; under `Nc1cc([N+](=O)[O-])ccc1C(=O)O`, “inactive”.
Still for that read-out and setting: under `Nc1cccc(O)c1` stands “inactive”; under `CCOCCO`, “inactive”.
For the compound `O=C(Cl)c1c(Cl)cccc1Cl`, the result was inactive.
Regarding `ICCc1ccccc1`, the compound was called inactive.

A further assay in a line: Cell Viability - LYMP1-002 - Assay at 16 hr (AID 948). The note with it: LYMP1-002 lymphoblastoid cell viability; series mostly up to 92.2 µM. In short, it runs like this: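 Seed 2500 LYMP1-002 cells per well in complete medium and hold 5 hr at 37 C. Add compound across a concentration series and incubate 16 hr at 37 C. Add CellTiter-Glo, wait 30 min at room temperature, read luminescence.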
As to `CC/C(C)=N/O`, the call was inactive.
The same measure, in the same setting: under `Nc1c(Cl)cc(Cl)cc1Cl` stands “inactive”; under `Nc1ccc(Cl)cc1[N+](=O)[O-]`, “inactive”; under `OC/C(Br)=C(\Br)CO`, “inactive”.
Still for that read-out and setting: as for `CCC=O`, the entry is “inactive”.
On the same count and under the same terms, as for `CC(=O)OC(C)C`, the entry is “inactive”; as for `C=CCn1c(=O)n(CC=C)c(=O)n(CC=C)c1=O`, “inactive”.
Turning to `CCCCCCCCCCCCOCC1CO1` (configuration not stated), the result was inactive.
The same measure, in the same setting: under `CCOC(=O)C(C)C(C)=O` (configuration not stated) stands “inactive”.
In the case of `Oc1cccc(Nc2ccccc2)c1`, the outcome was inactive.
In the case of `C1CCC2OC2C1` (configuration not stated), the compound was classed as inactive.
For the compound `Nc1ccc([N+](=O)[O-])c(N)c1`, the call was inactive.
Regarding `CSc1ccc(C=O)cc1`, the outcome was inactive.
`O=C(Cl)c1ccccc1[N+](=O)[O-]`: the outcome was inactive.
Same read-out and setting: under `Nc1cccc([N+](=O)[O-])c1` stands “inactive”; under `CCOCCOCC`, “inactive”; under `C=CC(=O)NC(C)C`, “inactive”.
Same read-out and setting: as for `O=[N+]([O-])c1cccc(Cl)c1`, the entry is “inactive”; as for `CCC(C)(C)C(=O)O`, “inactive”.
As to `C/C(C=O)=C/c1ccccc1`, the call was inactive.
Take `CC(C)(O)C(=O)O`: the outcome was inactive.
For `CC(=O)OCCC(C)C`, the result was inactive.
With `CCC(C)(C)C`, the compound was called inactive.
With `CC(C)CO`, the compound was called inactive.
Turning to `CCOc1cccc(N)c1`, the compound was classed as inactive.
With `O=C1OC(=O)c2cc([N+](=O)[O-])ccc21`, the result was inactive.
As for `COC(=O)CCCC(=O)OC`, the outcome was inactive.
Consider `NC=O`, for which the compound was called inactive.
Regarding `O=C(Cl)c1cccc([N+](=O)[O-])c1`, the call was inactive.
Still for that read-out and setting: under `Cc1ccc2oc(=O)ccc2c1` stands “inactive”; under `CC(=O)CCc1ccccc1`, “inactive”; under `C=CCCCCCCC=C`, “inactive”.
Still for that read-out and setting: as for `O=C(O)CNC(=O)c1ccc(CO)o1`, the entry is “inactive”.
Still for that read-out and setting: under `Clc1ccccn1` stands “inactive”; under `Nc1cc([N+](=O)[O-])ccc1C(=O)O`, “inactive”.
In the case of `Nc1cccc(O)c1`, the result was inactive.
Still for that read-out and setting: as for `CCOCCO`, the entry is “inactive”; as for `O=C(Cl)c1c(Cl)cccc1Cl`, “inactive”.
As for `ICCc1ccccc1`, the result was inactive.
